PostGolgi ctrl – growth inhibition of yeast control strain, primary screen, counter-screen for post-Golgi transport modulator project; efflux-deficient yeast background strain, growth absorbance A615, 16 h; inhibition, % at 10 µM; 5% of 98,000 active
CYP2C19 inh – blockers of cytochrome P450 2C19 activity – biochemical, luminescence, ADME assay, primary screen; P33261; CYP2C19 Supersomes, luciferin-H EGE luminescence, 30 min; inhibition, % at 5 µM; 21% of 96,000 active;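 active means CYP2C19 inhibition above a set limit at 5 µM in the primary screen, cut at about 50% in these data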
Target sequence (P33261 whole entry, looked up): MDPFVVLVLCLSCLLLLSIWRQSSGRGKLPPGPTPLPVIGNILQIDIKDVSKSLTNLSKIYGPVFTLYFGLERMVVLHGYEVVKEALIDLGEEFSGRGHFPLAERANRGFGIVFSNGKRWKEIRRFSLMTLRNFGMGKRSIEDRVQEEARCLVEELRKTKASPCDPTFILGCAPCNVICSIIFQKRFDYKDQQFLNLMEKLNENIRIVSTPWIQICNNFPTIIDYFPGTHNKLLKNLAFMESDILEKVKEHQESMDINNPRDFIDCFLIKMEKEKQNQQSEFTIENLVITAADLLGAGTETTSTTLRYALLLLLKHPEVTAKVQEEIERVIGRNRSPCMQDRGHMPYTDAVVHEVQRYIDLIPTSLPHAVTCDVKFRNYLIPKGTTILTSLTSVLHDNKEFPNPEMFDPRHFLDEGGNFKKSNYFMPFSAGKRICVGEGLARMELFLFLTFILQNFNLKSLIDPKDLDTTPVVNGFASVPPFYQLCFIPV
CYP2C19 act – human CYP2C19 activators, primary screen, biochemical, luminescence; 96,000 tested, under 10 active; activation factor at 5 µM; recombinant CYP2C19, luciferin-H EGE luminescence; active compounds read high; 0 = fully inhibited enzyme, 1 = untreated enzyme; AID 1025, 2008;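 active means activation factor of at least 2 at 5 µM in the primary screen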
CYP2C9 act – human CYP2C9 activators, primary screen, biochemical, luminescence; Cytochrome P450 2C9 (Homo sapiens), P11712; recombinant CYP2C9, luciferin-H conversion; active compounds read high; factor 1 = untreated enzyme, 0 = blocked; activation factor at 5 µM; 1.4% of 96,000 active; AID 1024, 2008;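 active means activation factor of 2 or more for CYP2C9 at a 5 µM dose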
CYP2C9 inh – blockers of cytochrome P450 2C9 activity – biochemical, luminescence, ADME assay, primary screen. 20% of 96,000 active. AID 777, 2007. CYP2C9 Supersomes, luciferin-H conversion. inhibition, % at 5 µM;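 active means blocking of liver enzyme CYP2C9 beyond about 50% at 5 µM, limit read from the data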
PostGolgi yeast – phenotypic screen on post-Golgi transport, primary screen; post-Golgi transport phenotypic cell assay; inhibition, % at 10 µM; 0.9% of 98,000 active;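 further: yeast cells grown in 1536-well plates; yeast grown about 18 h at 30C before absorbance read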
A number is an active result. A selection: hits, their analogues and other compounds. The true share with any hit is near 32%. Unless noted, no stated cut-off is given here; in the data, active means inhibition above about 30%; inactive means the rest.

For Cc1csc2nc(CNC(=O)C3CC=CCC3C(=O)O)cn12 (configuration not stated) the results were PostGolgi ctrl inactive, CYP2C19 inh inactive, CYP2C19 act inactive, CYP2C9 act inactive, CYP2C9 inh inactive and PostGolgi yeast inactive.
Screening Nn1c(SCC(=O)NC(=O)NCc2ccco2)nnc1-c1ccc(OC(F)F)cc1 returned PostGolgi ctrl inactive, CYP2C19 inh 71, CYP2C19 act inactive, CYP2C9 act inactive, CYP2C9 inh inactive and PostGolgi yeast inactive.
CCn1nc(C)c(NC(=O)CCCSc2nc(-c3ccco3)cc(C(F)(F)F)n2)c1C was read as PostGolgi ctrl inactive, CYP2C19 inh 54, CYP2C19 act inactive, CYP2C9 act inactive, CYP2C9 inh 81 and PostGolgi yeast inactive.
COc1ccc(OC)c(S(=O)(=O)N2CCC(C(=O)Nc3cccc(C(F)(F)F)c3)CC2)c1 was read as PostGolgi ctrl inactive, CYP2C19 inh inactive, CYP2C19 act inactive, CYP2C9 act inactive, CYP2C9 inh inactive and PostGolgi yeast inactive.
Screening Cc1noc(C)c1COC(=O)CCC(=O)c1ccc(F)cc1 returned PostGolgi ctrl inactive, CYP2C19 inh inactive, CYP2C19 act inactive, CYP2C9 act inactive, CYP2C9 inh inactive and PostGolgi yeast inactive.
Screening Cc1ccc(N(Cc2ccco2)C(=O)c2cccc(S(=O)(=O)N(C)C)c2)cc1 returned PostGolgi ctrl inactive, CYP2C19 inh inactive, CYP2C19 act inactive, CYP2C9 act inactive, CYP2C9 inh inactive and PostGolgi yeast inactive.
`Cc1cccc(NC(=S)NNC(=S)NCc2ccccc2)c1` gave PostGolgi ctrl inactive, CYP2C19 inh inactive, CYP2C19 act inactive, CYP2C9 act inactive, CYP2C9 inh 60 and PostGolgi yeast inactive.
`COc1ccc(CC(=O)NCc2cccs2)cc1` gave PostGolgi ctrl inactive, CYP2C19 inh inactive, CYP2C19 act inactive, CYP2C9 act inactive, CYP2C9 inh inactive and PostGolgi yeast inactive.
For CC(C)(C)C1(C)OC(C(=O)NC2CCCCC2)C(C(=O)NC2CCCCC2)O1 (configuration not stated) the results were PostGolgi ctrl inactive, CYP2C19 inh inactive, CYP2C19 act inactive, CYP2C9 act inactive, CYP2C9 inh inactive and PostGolgi yeast inactive.
O=C(NNC(=S)Nc1cccc2ccccc12)c1cccc(Br)c1 was read as PostGolgi ctrl inactive, CYP2C19 inh 91, CYP2C19 act inactive, CYP2C9 act inactive, CYP2C9 inh 96 and PostGolgi yeast inactive.
Screening Cc1cc2nc(-c3cccc(NC(=O)c4ccc(Br)o4)c3C)oc2cc1C returned PostGolgi ctrl inactive, CYP2C19 inh inactive, CYP2C19 act inactive, CYP2C9 act inactive, CYP2C9 inh 50 and PostGolgi yeast inactive.
O=c1[nH]c(CSc2nnc(-c3cccnc3)n2C2CCCCC2)nc2ccccc12 was read as PostGolgi ctrl inactive, CYP2C19 inh 62, CYP2C19 act inactive, CYP2C9 act inactive, CYP2C9 inh inactive and PostGolgi yeast inactive.
`Oc1cc2ccccc2cc1-c1n[nH]c(=S)o1` gave PostGolgi ctrl inactive, CYP2C19 inh inactive, CYP2C19 act inactive, CYP2C9 act inactive, CYP2C9 inh 68 and PostGolgi yeast inactive.
`COc1ccc2nc(SCc3cccnc3)c(C#N)cc2c1` gave PostGolgi ctrl inactive, CYP2C19 inh inactive, CYP2C19 act inactive, CYP2C9 act inactive, CYP2C9 inh inactive and PostGolgi yeast inactive.
FC(F)(F)c1ccc(Oc2ccc3c(C(F)(F)F)cc(C(F)(F)F)nc3n2)cc1 was read as PostGolgi ctrl inactive, CYP2C19 inh inactive, CYP2C19 act inactive, CYP2C9 act inactive, CYP2C9 inh inactive and PostGolgi yeast inactive.
Screening O=C(NCCCN1CCOCC1)[C@@H]1CSC2c3ccccc3C(=O)N21 (some centres not stated) returned PostGolgi ctrl inactive, CYP2C19 inh inactive, CYP2C19 act inactive, CYP2C9 act inactive, CYP2C9 inh inactive and PostGolgi yeast inactive.
`CCC(Oc1ccccc1)C(=O)N1CCN(C(=O)C(CC)Oc2ccccc2)CC1` (configuration not stated) gave PostGolgi ctrl inactive, CYP2C19 inh inactive, CYP2C19 act inactive, CYP2C9 act inactive, CYP2C9 inh 84 and PostGolgi yeast inactive.
For O=C(COC(=O)c1ccccc1C(=O)c1ccc(Cl)c([N+](=O)[O-])c1)NC1CCCCCC1 the results were PostGolgi ctrl inactive, CYP2C19 inh inactive, CYP2C19 act inactive, CYP2C9 act inactive, CYP2C9 inh inactive and PostGolgi yeast inactive.
COc1ccc(C2=NOC(C(=O)N3CCCc4ccccc43)C2)cc1 (configuration not stated) was read as PostGolgi ctrl inactive, CYP2C19 inh inactive, CYP2C19 act inactive, CYP2C9 act 2.2, CYP2C9 inh inactive and PostGolgi yeast inactive.
`Cc1cc(NCCCn2ccnc2)n2c(nc3ccccc32)c1C#N` gave PostGolgi ctrl inactive, CYP2C19 inh 77, CYP2C19 act inactive, CYP2C9 act inactive, CYP2C9 inh 83 and PostGolgi yeast inactive.
CC(NC(=O)Cn1nc(-c2ccccc2)c2ccccc2c1=O)c1ccccc1 (configuration not stated) was read as PostGolgi ctrl inactive, CYP2C19 inh 89, CYP2C19 act inactive, CYP2C9 act inactive, CYP2C9 inh inactive and PostGolgi yeast inactive.
CSc1oc(-c2ccccc2)nc1C(N)=O was read as PostGolgi ctrl inactive and PostGolgi yeast inactive.
Screening COc1ccc(C(CC(=O)c2ccc(O)cc2)S(=O)(=O)c2ccc(C)cc2)cc1 (configuration not stated) returned PostGolgi ctrl inactive, CYP2C19 inh 71, CYP2C19 act inactive, CYP2C9 act inactive, CYP2C9 inh 88 and PostGolgi yeast inactive.
Screening CCn1c(SCC(=O)Nc2oc(-c3ccccc3)c(-c3ccccc3)c2C#N)nnc1-c1cc(OC)cc(OC)c1 returned PostGolgi ctrl inactive, CYP2C19 inh 59, CYP2C19 act inactive, CYP2C9 act inactive, CYP2C9 inh 100 and PostGolgi yeast inactive.
`COc1ccc(Cl)cc1N1C(=O)/C(=C\c2sccc2C)N=C1SCC(=O)NC1CC1` gave PostGolgi ctrl inactive, CYP2C19 inh 96.7, CYP2C19 act inactive, CYP2C9 act inactive, CYP2C9 inh 96.6 and PostGolgi yeast inactive.
For Nn1c(SCC(=O)Nc2ccc(F)c(F)c2)nnc1C1CCCCC1 the results were PostGolgi ctrl inactive, CYP2C19 inh inactive, CYP2C19 act inactive, CYP2C9 act inactive, CYP2C9 inh inactive and PostGolgi yeast inactive.
CCCOC(=O)c1ccc(NC(=O)Oc2ccccc2)cc1 was read as PostGolgi ctrl inactive, CYP2C19 inh inactive, CYP2C19 act inactive, CYP2C9 act inactive, CYP2C9 inh inactive and PostGolgi yeast inactive.
Screening COc1cccc(/C=N\NC(=O)C2C(=O)NCC2c2ccccc2)c1O (configuration not stated) returned PostGolgi ctrl inactive, CYP2C19 inh inactive, CYP2C19 act inactive, CYP2C9 act inactive, CYP2C9 inh inactive and PostGolgi yeast inactive.
For O=C(CSc1nnc(-c2ccc(F)cc2)o1)Nc1ccc(S(=O)(=O)N2CCCC2)cc1 the results were PostGolgi ctrl inactive, CYP2C19 inh inactive, CYP2C19 act inactive, CYP2C9 act inactive, CYP2C9 inh inactive and PostGolgi yeast inactive.

Compound activity: PubChem, several laboratories
